# ± gives the standard deviation of the averaged measurements. The full ranking holds about 4,100 sequences; the median of “relative kcat/Km (krel) vs genomic leader AAAGAU” is about 1.7, and the highest 2% start at about 6.5. The list comes from a sample in which the highest values are over-represented; it also holds similar and randomly drawn sequences.
# Molecular target: T1, E. coli RNase P holoenzyme (M1 P RNA + rnpA protein) (UniProt P0A7Y8)
# T1 sequence: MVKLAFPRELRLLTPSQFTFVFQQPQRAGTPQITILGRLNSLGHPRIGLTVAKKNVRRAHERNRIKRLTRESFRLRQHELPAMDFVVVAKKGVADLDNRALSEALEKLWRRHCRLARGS
# Test: relative kcat/Km (krel) vs genomic leader AAAGAU (relative (reference leader = 1)); higher = faster RNase P cleavage
# Procedure: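 HTS-Kin: a pool of ptRNA-Met (21C construct) with all 4096 combinations of 5' leader nucleotides N(-6) to N(-1) was processed in vitro by E. coli RNase P (P RNA + rnpA/C5 protein) under multiple-turnover conditions at 37 C, pH 8, 17.5 mM MgCl2. Residual substrate was Illumina-sequenced at several fractions reacted, and relative kcat/Km (krel) was computed by internal competition kinetics, calibrated to the genomic leader (AAAGAU = 1). The listed hexamer is the varied N(-6)..N(-1) leader (DNA letters), and it sits between a fixed 5' stem-loop flank (GCAUGCACGAAAGUGCGUGCUAUGAA) and the mature tRNA-Met starting GGCUACGUAGCUCAGUUGG. Two technical replicates are averaged.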
# [1] = fraction of substrate reacted: ~9-10% (9.79% repeat 1, 9.1% repeat 2)
# [2] = fraction of substrate reacted: ~13-16% (15.68% repeat 1, 13.17% repeat 2)
# [3] = fraction of substrate reacted: ~26-29% (28.66% repeat 1, 26.4% repeat 2)
Sequence,relative kcat/Km [1],relative kcat/Km [2],relative kcat/Km [3]
GATTAA,3.21 ± 0.97,3.86 ± 0.81,5.57 ± 2.6
GTCCTC,3.46 ± 0.61,4.33 ± 0.75,6.46 ± 3
GAGAGT,0.122 ± 0.072,1.48 ± 0.097,–
AATACA,1.91 ± 0.78,1.7 ± 0.041,2.02 ± 0.66
GGTAAG,1.39 ± 1.3,0.931 ± 0.053,2.32 ± 1.1
TAATTA,2.15 ± 1.5,2.05 ± 0.57,2.99 ± 1.1
AAGGGT,–,–,0.872 ± 0.84
GTCCGA,3.87 ± 0.72,5.56 ± 1,8.22 ± 3.4
CCGATG,–,–,1.14 ± 0.71
CTTCAA,3.2 ± 2.3,3.11 ± 0.12,3.96 ± 1.1
GCCGAA,3.56 ± 1.2,4.16 ± 0.78,6.35 ± 2.4
ACCGAC,2.3 ± 2.1,3.17 ± 0.29,4.58 ± 1
TCGGAA,1.2 ± 1.2,1.23 ± 0.93,1.33 ± 0.09
ACCATA,2.8 ± 1.8,2.2 ± 0.51,3.64 ± 0.82
AGGCTC,–,–,0.722 ± 0.43
AACTAA,2.93 ± 0.16,4.29 ± 1.7,6.5 ± 3.1
TTCCGA,4.31 ± 1.2,6.28 ± 2,9.5 ± 4.6
TTGCAG,–,–,1.37 ± 0.19
GGCACC,1.52 ± 1.3,1.01 ± 0.24,2.04 ± 0.18
TAGGTG,–,–,0.812 ± 0.66
ATGAGA,0.619 ± 0.34,0.964 ± 0.71,2.28 ± 0.37
ACTTTA,1.56 ± 0.72,1.89 ± 0.44,2.18 ± 0.5
CACTCC,3.12 ± 2.1,3.9 ± 0.2,5.21 ± 1.3
TTTCAG,2.51 ± 2.3,1.83 ± 0.22,3.23 ± 0.79
TGCATT,0.949 ± 0.79,1.93 ± 1.2,2.68 ± 1.7
CAAGAT,1.15 ± 0.24,0.704 ± 0.019,1.49 ± 0.33

Sequence,relative kcat/Km [1],relative kcat/Km [2],relative kcat/Km [3]
GCCAGA,2.6 ± 2,2.26 ± 0.32,5.56 ± 1.6
GGCGGT,–,–,1.38 ± 0.92
AAGTAA,2.99 ± 1.7,3.36 ± 0.17,4.47 ± 1.6
TATGCC,2.71 ± 0.41,1.72 ± 0.22,2.97 ± 1.5
ACCCAT,2.43 ± 0.83,2.95 ± 0.91,5.63 ± 2.4
CACCTG,–,–,0.873 ± 0.43
GCCTAG,2.58 ± 1.6,1.57 ± 0.49,3.67 ± 1.2
GTATAG,–,1.79 ± 0.37,3.69 ± 0.99
TTGCCG,–,–,0.519 ± 0.071
TATCGA,3.95 ± 1.2,4.7 ± 0.84,6.39 ± 2.6
TCCATG,–,1.42 ± 0.26,3.46 ± 0.3
CCGTAT,3.19 ± 0.25,4.32 ± 0.66,5.94 ± 2.6
ATCCAT,3.89 ± 0.97,4.72 ± 1.4,7.14 ± 3.2
CTACTT,2.09 ± 0.14,2.2 ± 0.49,2.49 ± 0.63
ATCGAG,2.14 ± 2.1,1.29 ± 0.12,3.85 ± 0.66
TACTAC,5.21 ± 2,6.73 ± 1.9,9.59 ± 4
CATTAA,3.66 ± 2.4,4.11 ± 0.12,5.92 ± 2
TTGCAA,1.54 ± 0.37,2.13 ± 0.72,2.92 ± 0.97
CCCTCT,2.96 ± 0.6,3.23 ± 0.81,3.9 ± 0.73
CCTAAA,2.53 ± 1.5,2.31 ± 0.051,3.14 ± 0.82
TTCAAT,4.1 ± 1.6,5.53 ± 0.71,9.07 ± 3.9
GACTCA,3.33 ± 1.5,4.56 ± 0.1,5.69 ± 2.1
TAGGGA,0.803 ± 0.65,–,–
CGACAT,3.05 ± 0.3,3.54 ± 1.1,4.82 ± 1.8
TCTTCA,2.36 ± 1.3,1.88 ± 0.27,2.49 ± 0.68
TTCTAG,4.08 ± 2.6,4.58 ± 0.56,7.01 ± 3.1

Sequence,relative kcat/Km [1],relative kcat/Km [2],relative kcat/Km [3]
GCTGCC,1.37 ± 0.5,0.461 ± 0.12,0.965 ± 0.29
CGCGGA,1.5 ± 1.2,1.39 ± 0.29,1.41 ± 0.58
AAGTAC,3.18 ± 1.6,3.53 ± 0.57,4.86 ± 1.7
TGGCGG,0.44 ± 0.28,–,0.962 ± 0.067
CTCCAT,4.25 ± 0.86,5.67 ± 1.3,8.48 ± 4
AGCGAC,3.26 ± 1.9,3 ± 1.1,4.06 ± 1.3
ATCACT,3 ± 0.43,3.58 ± 1.1,4.98 ± 2
GTCTCG,2.29 ± 1.9,2.35 ± 0.054,4.3 ± 1.1
TATTCC,2.05 ± 0.31,2.87 ± 0.33,3.57 ± 1.4
CAGCTT,2.22 ± 1.1,1.55 ± 0.38,2.33 ± 0.38
GTCACC,3.43 ± 0.98,4.83 ± 0.44,6.98 ± 2.7
GACCTC,2.41 ± 0.81,2.49 ± 0.041,3.63 ± 0.74
CTCCTT,3.67 ± 1.4,4.28 ± 0.77,6.06 ± 2.3
CTCAGG,1.96 ± 1.2,1.21 ± 0.29,2.45 ± 0.18
AACGTG,–,–,0.741 ± 0.57
CTCTGA,4.13 ± 2,4.61 ± 0.58,6.63 ± 1.7
GGGTAA,1.51 ± 0.8,1.31 ± 0.21,1.46 ± 0.55
TTGAGA,2.45 ± 0.5,2.31 ± 0.38,3.09 ± 0.91
GTCGCG,2.3 ± 2.2,1.77 ± 0.36,3.47 ± 0.87
ATCGTA,3.1 ± 0.36,3.67 ± 0.92,5.45 ± 2.6
GAACAG,–,0.667 ± 0.64,1.66 ± 0.19
AGAGAG,–,–,1.16 ± 0.33
ATACGT,0.722 ± 0.057,1.92 ± 1.6,–
ACCCAA,2.3 ± 0.84,2.69 ± 0.25,4.83 ± 1.9
TATCTA,2.06 ± 0.75,2.24 ± 0.15,2.97 ± 1.5
CTCACA,3.32 ± 0.59,3.94 ± 0.75,5.85 ± 2.7

Sequence,relative kcat/Km [1],relative kcat/Km [2],relative kcat/Km [3]
TTCGCC,4.66 ± 1.2,6.09 ± 1.6,9.48 ± 3.8
GCATGA,1.91 ± 0.28,1.07 ± 0.63,2.21 ± 0.69
GACGTA,2.41 ± 1.4,2.86 ± 0.42,3.54 ± 1.3
CTAAAA,2.15 ± 0.51,2.43 ± 0.18,2.89 ± 0.88
AGTAAG,–,1.26 ± 0.66,3.3 ± 0.62
GTGTCA,1.15 ± 0.97,0.779 ± 0.57,1.49 ± 0.16
ATCTAC,4.97 ± 1.4,6.58 ± 2,9.08 ± 4.5
ATCCTT,3.24 ± 1.5,4.36 ± 0.24,5.37 ± 2.3
TGTCAT,3.5 ± 1.3,4.28 ± 1.1,6.84 ± 3.2
TTCCGC,4.23 ± 1.3,5.35 ± 0.93,8.49 ± 3.5
CAAAAC,1.4 ± 0.17,1.59 ± 0.4,2.51 ± 0.41
GGGACA,1.4 ± 1.2,0.801 ± 0.45,1.2 ± 0.15
AGTCAC,4.5 ± 2.3,4.987 ± 0.032,7.1 ± 2.9
TGGAGG,–,–,0.887 ± 0.34
CATTAG,2.22 ± 1.2,2.26 ± 0.59,4.08 ± 1.1
ATCGGA,0.168 ± 0.15,0.728 ± 0.66,1.28 ± 1.1
GCTCGG,0.809 ± 0.37,0.268 ± 0.21,0.748 ± 0.15
GTACAG,–,–,1.99 ± 0.4
GTCATC,4.03 ± 1.8,5.36 ± 1.2,8.03 ± 3.5
TGATAT,1.84 ± 0.025,3.77 ± 0.75,6.11 ± 3.1
ATATAG,2.16 ± 1.9,1.77 ± 0.48,3.88 ± 1.4
GGGATG,0.585 ± 0.41,–,0.779 ± 0.15
CAGCAA,2.5 ± 1.1,2.58 ± 0.032,3.08 ± 1

# From the supplement of paper PMC9433436
